In the supplement of paper PMC13380429 one finds morphology score and SARS-CoV-2 infection rate data, which are given here for 25 molecules.

Counter-ions that a name gives are not always drawn.

Experiment [1] relates to Vero E6 infected with SARS-CoV-2. Description: morphology score (similarity to uninfected cells); higher = more like uninfected cells. The settings on record: 24 h.
The test system is the same in experiment [2]. Description: SARS-CoV-2 infection rate relative to infected DMSO; higher = more infection, active = 60 or less. The conditions noted are these: 24 h.

In experiment [1], `O=c1cc(-c2ccccc2)oc2cc(O)cc(O)c12` [chrysin] (10 µM) showed a morphology score of 0.175. Besides, the SARS-CoV-2 infection rate in experiment [2] is 104% (inactive).
The like results for `CCN(CC)C(=S)S` [ditiocarb-sodium-trihydrate] (10 µM) were, in that order, 0.761 and 11% (active).
On to `OC[C@H]1O[C@@H](c2ccc(F)c(Cc3cc4ccccc4s3)c2)[C@H](O)[C@@H](O)[C@@H]1O` [ipragliflozin-L-proline] (10 µM), for which the morphology score in experiment [1] came to 0.0125. Moreover, the SARS-CoV-2 infection rate in experiment [2] is 110% (inactive).
The like results for `Oc1c(I)cc(I)c2cccnc12` [iodoquinol] (0.833333 µM) were, in that order, 0.155 and 99.5% (inactive).
Taken in the same sequence, the figures for `CC(C)=CCC[C@](C)(O[C@@H]1O[C@H](CO)[C@@H](O)[C@H](O)[C@H]1O)[C@H]1CC[C@]2(C)[C@@H]1[C@H](O)C[C@@H]1[C@@]3(C)CC[C@H](O)C(C)(C)[C@@H]3CC[C@]12C` [ginsenoside-C-K] (10 µM) were 0.0257 and 118% (inactive).
Taken in the same sequence, the figures for `NCC(=O)CCC(=O)O` [5-aminolevulinic-acid] (10 µM) were 0.0459 and 113% (inactive).
For `CC(C)Nc1cc(-c2c[nH]c(C(=O)N[C@H](CO)c3cccc(Cl)c3)c2)c(Cl)cn1` (0.833333 µM), the morphology score in experiment [1] is -0.017. The SARS-CoV-2 infection rate in experiment [2] is 109% (inactive).
Turning to `Cn1c(NC[C@@H](N)Cc2ccccc2)nc(-c2ccncc2)c(-c2ccc3ccccc3c2)c1=O` (10 µM), in experiment [1], the morphology score was determined as 0.653. Moreover, the SARS-CoV-2 infection rate in experiment [2] was 35% (active).
Taken in the same sequence, the figures for `C=CCN1CCc2cc(O)c(O)cc2[C@H](c2ccccc2)C1` (10 µM) were -0.0101 and 95% (inactive).
Taken in the same sequence, the figures for `Cn1nnnc1SCC1=C(C(=O)O)N2C(=O)[C@@H](NC(=O)[C@H](OC=O)c3ccccc3)[C@H]2SC1` [cefamandole-nafate] (10 µM) were 0.0598 and 102% (inactive).
As for `CSCC[C@H](NC(=O)[C@H](CC(C)C)NC(=O)CNC(=O)[C@H](Cc1ccccc1)NC(=O)[C@H](Cc1ccccc1)NC(=O)[C@H](CCC(N)=O)NC(=O)[C@H](CCC(N)=O)NC(=O)[C@@H]1CCCN1C(=O)[C@H](CCCCN)NC(=O)[C@@H]1CCCN1C(=O)[C@@H](N)CCCN=C(N)N)C(N)=O` [substance-P] (10 µM), the morphology score in experiment [1] is -0.0435. In addition, in experiment [2], the SARS-CoV-2 infection rate is 114% (inactive).
Molecule `O=C(CCCCCCCn1cc(-c2cccnc2)nn1)Nc1ccccc1-c1ccccc1` (0.833333 µM) registered a morphology score in experiment [1] of -0.143. For the same molecule, the SARS-CoV-2 infection rate in experiment [2] was 114% (inactive).
The like results for `Cc1cc(Nc2cc(N3CCN(C)CC3)nc(Sc3ccc(NC(=O)C4CC4)cc3)n2)n[nH]1` [tozasertib] (10 µM) were, in that order, 0.292 and 119% (inactive).
The like results for `CCOC(=O)C1=CCCC[C@H]1S(=O)(=O)Nc1ccc(F)cc1Cl` [resatorvid] (10 µM) were, in that order, 0.0683 and 99.5% (inactive).
The like results for `O=c1oc2c(O)c(O)cc3c(=O)oc4c(O)c(O)cc1c4c23` [ellagic-acid] (10 µM) were, in that order, 0.105 and 94% (inactive).
Turning to `CN1C(=O)CCS(=O)(=O)C1c1ccc(Cl)cc1` (stereo not given) [chlormezanone] (10 µM), in experiment [1], the morphology score was -0.0968. Besides, the SARS-CoV-2 infection rate in experiment [2] was 117% (inactive).
For the molecule `CC1=CC(=C(c2ccc(N)cc2)c2ccc(N)cc2)C=CC1=N` [basic-fuchsin] (0.833333 µM), the morphology score in experiment [1] came to 0.163. The SARS-CoV-2 infection rate in experiment [2] is 97.5% (inactive).
Consider `CC[C@@H](c1cccc(O)c1)[C@@H](C)CN(C)C` [Tapentadol (hydrochloride)] (10 µM), for which the morphology score in experiment [1] was found to be 0.0731. Also, the SARS-CoV-2 infection rate in experiment [2] is 108% (inactive).
Taken in the same sequence, the figures for `CCN(CC)CCOc1ccc2c(c1)C(=O)c1cc(OCCN(CC)CC)ccc1-2` [tilorone] (0.833333 µM) were 0.187 and 105% (inactive).
The like results for `CCCCC(CC)CCC(CC(C)C)OS(=O)(=O)O` (stereo not given) [sodium-tetradecyl-sulfate] (10 µM) were, in that order, 0.0389 and 102% (inactive).
Taken in the same sequence, the figures for `C=C1C(=O)O[C@@H]2[C@H]3C(C)=CC[C@@]34O[C@@]4(C)CC[C@@H]12` [arglabin] (10 µM) were 0.144 and 68% (inactive).
`COC[C@@H](NC(C)=O)C(=O)NCc1ccccc1` [Lacosamide] (10 µM) returned a morphology score in experiment [1] of -0.1. Further, the SARS-CoV-2 infection rate in experiment [2] was 103% (inactive).
Taken in the same sequence, the figures for `C[C@H]1C[C@H]2[C@@H]3CCC4=CC(=O)C=C[C@]4(C)[C@@]3(Cl)[C@@H](O)C[C@]2(C)[C@@]1(O)C(=O)CO` [beclomethasone] (10 µM) were 0.101 and 89.5% (inactive).
Molecule `CNC(=O)[C@H](Cc1ccccc1)NC(=O)[C@H](CC(C)C)[C@H](CSc1cccs1)C(=O)NO` [batimastat] (10 µM) gave a morphology score in experiment [1] of 0.0292. Also, in experiment [2], the SARS-CoV-2 infection rate was 104% (inactive).
For `CC(=O)OCC(=O)[C@@]1(O)CC[C@H]2[C@@H]3CCC4=CC(=O)C=C[C@]4(C)[C@H]3[C@@H](O)C[C@@]21C` [prednisolone-acetate] (10 µM), in experiment [1], the morphology score was -0.148. Moreover, in experiment [2], the SARS-CoV-2 infection rate is 108% (inactive).
